Screening data deposited in PubChem BioAssay by several laboratories.
Most compounds without a hit are left out; they make up all but 4.2% or so of the library.
tim10-1 inh: growth inhibitors of tim10-1 mutant yeast; S. cerevisiae tim10-1 ts strain growth, BacTiter-Glo, 24 h; inhibition, % at 20 µM; hit rate 2.2% among 330,000; AID 463190;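 active = inhibition of at least 40%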;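 note: mutant grown at 25 °C; 0% = DMSO wells with yeast and 100% = wells holding no yeast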
NALP1 yeast inh: blocks the NALP1 inflammasome reconstituted in yeast; hit rate 0.61% among 280,000; S. cerevisiae NALP1/ASC/caspase-1 growth, X-gal OD620, 72 h; inhibition, % at 10 µM; in the data active = inhibition mostly above about 24%, no sharp cut-off; inactive = mostly below about 32%
tim23-1 inh: inhibits growth of tim23-1 mutant yeast; inhibition, % at 20 µM; AID 463212; S. cerevisiae tim23-1 growth, BacTiter-Glo luminescence, 24 h; hit rate 1.3% among 330,000;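 active = growth inhibition of the mutant yeast at or above 50%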;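 note: temperature-sensitive mutant grown at 25 °C; plate controls were DMSO-treated mutant yeast for no effect and medium wells lacking yeast for full effect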
PfHsp90 yeast 2: inhibits growth of yeast expressing Plasmodium falciparum Hsp90; S. cerevisiae expressing PfHsp90, BacTiter-Glo ATP, 48 h; yeast lacking PDR1 and PDR3 efflux regulators; inhibition, % at 9.4 µM; hit rate 0.32% among 310,000; AID 504621;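 active = every replicate shows inhibition above about 80%, whatever the replicate mean, limit read from the data; inconclusive = mean inhibition reaches the set limit but some replicate falls short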;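 note: 0% = DMSO neutral controls and 100% = 20 µM radicicol positive controls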
NALP3 yeast inh: NALP3 inhibition in yeast | Yeast reconstituted NLRP3/ASC/caspase-1, beta-gal luminescence, 24 h | inhibition, % at 10 µM | hit rate 0.39% among 330,000 | AID 2825;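 active = inhibition of 50% or more; inactive = inhibition below 50%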;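 note: plate controls were induced DMSO wells for no effect and uninduced yeast grown without galactose for full effect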
TIM10 inh: TIM10 yeast growth inhibition; S. cerevisiae TIM10 strain growth, BacTiter-Glo luminescence, 24 h; inhibition, % at 10 µM; hit rate 1.4% among 330,000; AID 463195;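 active = inhibition of 40% or more at the single tested concentration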;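 note: wild-type TIM10 isogenic control strain grown at permissive 25 °C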
tim10-1 conf: confirmation of tim10-1 mutant yeast growth inhibitors; shares compounds with tim10-1 inh; S. cerevisiae tim10-1 ts strain growth, BacTiter-Glo, 24 h; inhibition, % at 20 µM; hit rate 56% among 7,400;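 active = inhibition of yeast growth at or above a set limit in either of two repeat tests at 20 µM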;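 note: tim10-1 mutant grown at permissive 25 °C to find synthetic lethal compounds; 0% = DMSO yeast wells and 100% = medium wells without yeast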
* = called active by the depositor; ? = inconclusive; . = no result shown.

SMILES	tim10-1 inh	NALP1 yeast inh	tim23-1 inh	PfHsp90 yeast 2	NALP3 yeast inh	TIM10 inh	tim10-1 conf
CC(=O)Cc1cc(O)c2ccccc2c1OC(=O)c1ccccc1	43*	3	48	-18	2	27	38*
O=C(COC(=O)c1ccc([N+](=O)[O-])o1)NCCc1ccccc1	-166	.	-8	-15	16	-157	.
C[C@@H]1CC=C[C@H]2[C@H]1C(=O)N(Cc1ccccc1)[C@H]2c1ccc(-c2ccoc2)cc1F	41*	-6	50	13	10	30	36*
COCCNC(=O)c1c(N)n(/N=C/c2cccs2)c2nc3ccccc3nc12	44*	11	28	-17	12	19	2
CCOC(=O)c1ccc(NC(=O)CC2OCCN(CC)C2=O)cc1 (centres undefined)	50*	2	35	?	21	34	62*
CCNC(=S)NNC(=O)c1cc(C)nc2ccccc12	-3	6	-2	9	4	6	.
O=C(OCc1nc2ccccc2s1)C1CCN(S(=O)(=O)c2cccs2)CC1	48*	6	39	19	19	34	25
CC(O)[C@H]1CNC(=O)C(=O)N1CCCCC1CCCCC1 (some centres undefined)	13	.	14	29	11	12	.
Nc1c(C(=O)c2ccco2)oc2ccccc12	-39	3	-4	.	24	-25	.
COc1ccc(C(CC(=O)c2ccccc2)CC(=O)c2ccccc2)cc1OC	4	4	16	16	4	0	.
Cc1ccc(C2=NN(CC(=O)NCCN(CC(C)C)CC(C)C)C(=O)CC2)cc1	10	20	11	14	10	9	.
COc1ccccc1-c1cc(C(=O)N2CCN(c3ccccc3OC)CC2)no1	48*	-5	40	3	11	37	32*
CCC1=C/C(=C/c2sc3ccccc3[n+]2CC)CC(C)(C)C1	42*	0	38	-12	23	30	35*
CCc1nc(N2CCCCC2)c2oc3ccccc3c2n1	41*	11	49	-7	8	13	8
O=C(COc1ncnc2ccccc12)Nc1ccccc1[N+](=O)[O-]	-2	-6	-1	20	13	-5	.
CN(C)CCCN1c2ccccc2Sc2ccc(C(F)(F)F)cc21	44*	31	21	14	37	29	31
Cc1ccc(S(=O)(=O)N2CCN(c3cc4c(cc3[N+](=O)[O-])n(C)c(=O)n4C)CC2)cc1	43*	.	37	-10	17	26	21
O=C1CCCCC1Sc1nnc(Cc2cccs2)n1CCc1ccccc1 (centres undefined)	45*	20	14	-4	11	17	24
O=[N+]([O-])c1ccc(O)c(/C=N/n2cnnc2)c1	-2	30	9	16	10	13	.
Nc1cccnc1Sc1ccc(Cl)cc1	-1	10	-4	.	15	-4	.
C=CCNC(=S)NNC(=O)CC12CC3CC(CC(C3)C1)C2	12	.	7	-7	-6	16	.
Cc1ccccc1NS(=O)(=O)c1csc(C(N)=O)c1	8	1	7	-57	12	-1	.
COc1cccc2c1oc1c(SCc3nc4ccccc4[nH]3)nc(C)nc12	19	.	35	-8	6	2	.
COc1ccc(Cn2nnnc2CN2CCC(c3nc4ccccc4s3)CC2)cc1	41*	-17	10	-11	4	30	18
O=C(O)c1ccc(CSc2nnc(-c3ccccc3)n2-c2ccccc2)cc1	18	23	3	-2	5	-1	.
SMILES	tim10-1 inh	NALP1 yeast inh	tim23-1 inh	PfHsp90 yeast 2	NALP3 yeast inh	TIM10 inh	tim10-1 conf
Nc1c(Cl)ncnc1N/N=C/c1ccc2ccccc2n1	.	44	.	-5	.	.	.
NCCCC[C@H]1CNC(=O)C(=O)N1CCc1cccc(F)c1	1	.	15	-3	16	-1	.
Cc1ccc(-c2nc(-c3ccccn3)no2)cc1Cl	40*	7	44	28	16	24	15
Cc1cccnc1N1C(=O)c2ccc(C(=O)O)cc2C1=O	-9	-49	0	3	0	-1	.
CCc1ccc(NC(=O)C/C(C)=N/NC(=O)COc2ccc(C)cc2Br)cc1	45*	-4	47	-10	16	5	22
Cc1ccc(OC(C)C(=O)Nc2ccc(S(=O)(=O)N3CCOCC3)cc2)cc1 (centres undefined)	13	-9	16	12	26	11	.
O=C(CCN1C(=O)/C(=C/c2cccs2)SC1=S)N1CCCCC1	42*	17	39	15	24	24	12
Cc1cc(C)nc(-n2nc(C)cc2NC(=O)CN2CCCC(C)C2)n1 (centres undefined)	44*	8	13	4	15	7	4
COc1cccc(CN2C[C@]34C=C[C@@H](C[C@@H]3S2(=O)=O)O4)c1	-1	11	15	-5	8	1	.
COc1cccc(OC)c1C(=O)OCc1c(-c2ccccc2)ncc2ccccc12	11	.	25	17	5	14	.
O=C(N/N=C/c1ccc([N+](=O)[O-])o1)c1cc(-c2cccc(Br)c2)nc2ccccc12	44*	5	31	-12	2	34	25
CCC(C(=O)OCC(=O)Nc1cc(Cl)cc(Cl)c1)c1ccccc1 (centres undefined)	40*	24	29	4	9	24	26
COC(=O)c1ccc(/C=C/c2ccc3cccc(OC(C)=O)c3n2)cc1	40	12	19	-34	17	20	24
COc1ccccc1-c1nc(C#N)c(N2CCc3ccccc3C2)o1	40*	22	40	10	20	34	32*
O=C(C(Cc1ccccc1)n1cccc1)N1CCN(Cc2ccccc2)CC1 (centres undefined)	42*	-1	21	16	7	11	5
Cc1nc2c(c(=O)c3ccccc3n2C)c(=O)n1C1CCCCCC1	-8	.	24	1	31	3	.
O=C(/C=C/c1ccco1)Nc1ccccc1N1CCCC1	53*	8	40	7	17	39	46*
COc1ccc(OCCOC(=O)c2nc3nccc(C)n3n2)cc1	10	41	6	3	15	6	.
CCC(C(=O)Nc1nc(C)c(C(=O)OC)s1)c1ccccc1 (centres undefined)	43*	-3	35	.	14	20	36*
Cc1c(Cl)ccc2c(C(=O)Nc3cc(C(C)(C)C)on3)cc(-c3ccccn3)nc12	-11	14	13	6	7	7	.
